Bioassay records as filed in PubChem.
LMNA splice mod: LMNA splicing modulation. HeLa LMNA splicing GFP/RFP minigene ratio, 48 h. Potency, µM (top dose mostly 46.1 µM), for the others: at the highest dose ratio change, negative = inhibition, usual class: inhibitors. hit rate 0.01% among 200,000. AID 1487; active = well fitted inhibition curve with a large enough effect in the signal ratio, with a control signal flat, not every such curve was filed as active; inconclusive = small, poorly fitted or top-dose-only effect, or effect the other way, or a change in a side signal; the % refers to the signal ratio; note: % is set by controls: 0 for no effect and ±100 for the full control effect
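S3 HeLa stable clones carrying a lamin A-EGFP splicing minigene plus DsRed2 were seeded at 600 cells/well in Opti-MEM with 2% FBS, pin-dosed and incubated 48 h at 37°C. Acumen cytometry (488 nm) gave the GFP/RFP total-intensity ratio.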
ALDH1A1 block: ALDH1A1 (human) enzyme inhibition; hit rate 7.3% among 220,000; Potency, µM (top dose mostly 75.3 µM), inactives show at the top dose activity, negative = inhibition, most hits filed as inhibitors; Purified ALDH1A1, NADH fluorescence, propionaldehyde substrate;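 note: plate controls were no enzyme wells and a reference inhibitor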
HPGD block: inhibitors of human 15-hydroxyprostaglandin dehydrogenase (HPGD); P15428; purified HPGD, NADH fluorescence kinetic, PGE2 substrate; Potency, µM, without a hit: top-dose activity change, negative = inhibition, actives largely listed as inhibitors; hit rate 4.3% among 150,000; AID 894; note: % is set by controls: 0 for no effect and ±100 for the full control effect
Target sequence (P15428 whole entry, looked up): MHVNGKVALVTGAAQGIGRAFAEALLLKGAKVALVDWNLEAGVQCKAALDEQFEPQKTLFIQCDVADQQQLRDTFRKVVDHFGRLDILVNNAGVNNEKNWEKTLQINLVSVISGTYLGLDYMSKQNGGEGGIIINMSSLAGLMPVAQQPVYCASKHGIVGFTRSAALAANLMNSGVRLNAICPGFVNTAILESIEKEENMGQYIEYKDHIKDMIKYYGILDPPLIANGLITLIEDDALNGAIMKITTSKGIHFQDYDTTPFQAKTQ
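NADH formation kinetics: reaction with 30 uM PGE2 and 1 mM NAD+ (final), 20 nM enzyme, Tris-HCl pH 8 with Tween 20, after 15 min compound preincubation at room temperature. Fluorescence change, last versus first of five reads.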
KDM4E inh: JMJD2E (human) inhibition | AID 2147 | B2RXH2 | Potency, µM (highest dose often 57.1 µM), for the others: top-dose activity change, negative = inhibition, actives largely listed as inhibitors | JMJD2E catalytic domain, FDH-coupled NADH fluorescence (FDH is formaldehyde dehydrogenase) | hit rate 1.6% among 230,000;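 note: 0% = wells with enzyme and -100% = buffer wells without enzyme; nearly all actives have a fitted effect of over 50% in size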
Target sequence (B2RXH2 1-337 limits assumed): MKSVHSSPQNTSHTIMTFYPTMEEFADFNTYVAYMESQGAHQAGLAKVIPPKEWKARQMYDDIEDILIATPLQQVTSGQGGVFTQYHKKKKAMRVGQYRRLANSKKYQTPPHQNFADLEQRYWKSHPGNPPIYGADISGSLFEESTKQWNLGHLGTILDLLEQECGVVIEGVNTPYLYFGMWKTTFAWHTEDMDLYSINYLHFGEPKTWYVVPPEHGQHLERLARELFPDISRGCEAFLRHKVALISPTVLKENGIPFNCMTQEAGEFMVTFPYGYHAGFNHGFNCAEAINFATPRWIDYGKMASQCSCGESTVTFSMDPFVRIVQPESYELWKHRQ
HTT ATP protect: Huntington cell model cytoprotection by ATP luminescence; PC12 HTT-Q103 induced, cytoprotection, ATP luminescence, 40 h; Potency, µM (titrated, usually from 56.4 µM), for the others: cytoprotection (ATP increase), most hits filed as activators; hit rate 0.14% among 230,000; AID 1471; active = well fitted curve in the direction sought with a large enough effect; inconclusive = small, poorly fitted or top-dose-only effect, or another doubt; inactive = no such curve, though single readings can be large; an effect the other way counts as inactive or inconclusive; note: % of control where 0% means no effect; nearly all actives have a fitted effect of over 45% in size
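ATP quantification (ATPlite) reports survival of PC12 cells in which tebufenozide, 100 nM final, switches on Htt exon 1 with 103 glutamines linked to GFP; compounds are titrated.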
HTT aggregate: inhibitors of mutant huntingtin aggregate formation in PC12 cells; Potency, µM (top dose mostly 46.1 µM), for inactives: top-dose activity change, negative = inhibition, most hits filed as inhibitors; AID 1688; PC12 HttQ103-GFP aggregates, Acumen cytometry, 40 h; hit rate 1.1% among 220,000; active = well fitted curve in the direction sought with a large enough effect; inconclusive = small, poorly fitted or top-dose-only effect, or another doubt; inactive = no such curve, though single readings can be large; an effect the other way counts as inactive or inconclusive; note: % is set by controls: 0 for no effect and ±100 for the full control effect; nearly all actives have a fitted effect of over 60% in size
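Huntingtin Q103 exon 1–GFP aggregates in induced PC12 cells (100 nM tebufenozide) were quantified by cytometry from lysates, with compounds dosed in titration.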
* hit, by the source's call; ? = inconclusive; nt = no result shown; [ ] = dose if it differs, or a comment. Hits are enriched below; roughly 9.2% of the tested compounds scored in any of these assays. Unless noted, calls come from the whole dose curve; as a rule, active = well fitted inhibition curve with a large enough effect (not every such curve was filed as active); inconclusive = small, poorly fitted or top-dose-only effect, or another doubt; inactive = no such curve, though single readings can be large or run the other way. Potency is the fitted concentration of half-maximal effect.

SMILES	LMNA splice mod	ALDH1A1 block	HPGD block	KDM4E inh	HTT ATP protect	HTT aggregate
Cc1ccc(C)c(NC(=S)NCc2ccc3[nH]c4c(c3c2)CCCC4)c1	?	-14%	-21%	-6%	nt	?
CCOC(=O)c1c(N)sc2c1CCC(C)C2 (configuration not stated)	?	13µM*	?	?	10%[10 µM]	-20%
CC1(C)CC(=O)C(/C=N/n2c(C(F)(F)F)nc3ccccc3c2=O)=C(O)C1	12%	25µM*	-26%	?	29%	1%
COc1ccc(NC(=O)c2cc(S(=O)(=O)N3CCCCCC3)cn2C)cc1Cl	-1%[46 µM]	nt	nt	nt	nt	nt
NS(=O)(=O)c1cc(C(=O)O)c(O)c2ccccc12	nt	-15%[13.5 µM]	-26%	nt	-20%[10 µM]	nt
Cc1ccc(NC(=O)Cc2ccccc2)c(C)c1	3%[9.22 µM]	-4%	nt	9%	-22%[1.9 µM]	2%[9.22 µM]
N#Cc1cccc(NC(=O)CN2C(=O)NC(Cc3ccccc3)C2=O)c1 (configuration not stated)	nt	nt	nt	7%	4%[10 µM]	-14%[9.22 µM]
Cc1cc(C)c2[nH]c(=O)c(CN(Cc3nnnn3C3CCCC3)C3CCCCC3)cc2c1	10%	18µM*	-8%	6%	5%[10 µM]	-3%
C[C@@H]1CC[C@H]2[C@H](C)C3[C@H](C[C@H]4[C@@H]5CC=C6C[C@@H](O)CC[C@@]6(C)[C@@H]5C[C@@H](O)[C@]34C)N2C1 (some centres not stated)	nt	8%[13.5 µM]	-2%	nt	nt	nt
COC(=O)c1c(NC(C)=O)sc2c1CCCC2	2%	25µM*	-23%	?	-19%[10 µM]	4%
CC1=C(/C=C/C(C)=C/C=C/C(C)=C/C=O)C(C)(C)CCC1	nt	22µM*	-13%	nt	-81%	nt
CCOCCCNC(=O)c1ccc2c(c1)OCO2	-3%	14%	14µM*	0%	-2%	?
Nc1nc(SCc2nc3sc4c(c3c(=O)[nH]2)CCCC4)n[nH]1	?	?	-9%	5%	-6%[10 µM]	-11%
CCOC(=O)Cn1c(=O)n(CC2CCCO2)c2nc(-c3c(F)cccc3Cl)nc(C(N)=O)c21 (configuration not stated)	-5%[46 µM]	nt	nt	nt	nt	nt
COc1ccc([C@@H]2CC(=O)c3c(O)cc(O[C@@H]4O[C@@H](CO[C@@H]5O[C@@H](C)[C@@H](O)[C@@H](O)[C@H]5O)[C@@H](O)[C@@H](O)[C@H]4O)cc3O2)cc1O	nt	nt	nt	nt	2%	nt
O=S(=O)(c1ccccc1)c1nc(-c2ccco2)oc1NCCCn1ccnc1	7%	25µM*	-23%	-3%	-11%[0.074 µM]	11%
Cn1nnnc1SCCCNCc1cccc(OCc2ccccc2F)c1	-10%[46 µM]	nt	nt	nt	nt	nt
c1coc(C2Nc3cccc4cccc(c34)N2)c1	19%	25µM*	?	-22%	-20%	-9%
COc1ccc(-n2c3c(cc(C(=O)NNc4ccccc4C)c2=O)C(=O)CC(C)(C)C3)cc1	3%[9.22 µM]	20µM*	nt	5%	-9%	-24%
CCCCCC[N+](C)(C)CCSSCC[N+](C)(C)CCCCCC	nt	nt	nt	-12%	10%[10 µM]	-8%[9.22 µM]
COC(=O)C1=C(C(=O)OC)[C@@H]2N(C)c3ccccc3[C@@]23C[C@@H](C(=O)OC)N(S(=O)(=O)c2ccc(C(F)(F)F)cc2)C3=N1	9%[9.22 µM]	2%[13.5 µM]	-2%	3%[11.4 µM]	-22%[10 µM]	nt
CCOC(=O)/C(C#N)=N/Nc1ccc(S(=O)(=O)N2CCc3ccccc32)cc1	?	-13%	-2%	0%	nt	-10%
Cc1cc2c(OCC(CNC(C)(C)C)OC(=O)c3ccccc3)cccc2[nH]1 (configuration not stated)	-20%	7%	nt	nt	-23%	-4%
O=C(O)CSc1cc(NS(=O)(=O)c2cccc([N+](=O)[O-])c2)c2ccccc2c1O	nt	3.5µM*	nt	?	-31%[10 µM]	-12%[9.22 µM]
CCc1cccc(C)c1NC(=O)c1cc(CN2CCCC2)on1	0%[46 µM]	nt	nt	nt	nt	nt
SMILES	LMNA splice mod	ALDH1A1 block	HPGD block	KDM4E inh	HTT ATP protect	HTT aggregate
CCC(=O)Nc1ccc2nc(SCC(=O)N3CCCC3)sc2c1	-14%	?	16µM*	7%	-1%[10 µM]	2%
CCNC(=O)c1sc(=S)n(CC)c1N	8%	?	18µM*	-4%	-3%	0%
O=C(Nc1ccc2c(c1)OCO2)c1ccc(Br)c(S(=O)(=O)N2CCCC2)c1	?	?	-15%	-29%	-7%	13µM*
O=C(NN1C(=O)/C(=C\c2ccc(O)c([N+](=O)[O-])c2)SC1=S)c1ccccc1Cl	nt	14µM*	nt	-6%	0%[10 µM]	11%[9.22 µM]
CC1CC(C)CN(C(=O)CCNS(=O)(=O)c2ccc3c(c2)CCC(=O)N3)C1 (configuration not stated)	?	4%	0%	13%	nt	12%
Cc1cc(N)ccc1N1CCCC1	11%	25µM*	-5%	-28%	-17%	-16%
C=C1C(=O)O[C@@H]2C3OC3(C)CC/C=C(\C)CC[C@@H]12 (some centres not stated)	nt	-15%	-1%	7%	-12%[1.9 µM]	nt
CCOC(=O)N/N=C/C=C/c1ccccc1[N+](=O)[O-]	-13%[46 µM]	10µM*	nt	6%	0%	-3%
COc1ccc(CCNC(=O)c2ccc3nc(Cc4ccccc4)oc3c2)cc1OC	-9%[46 µM]	nt	nt	nt	nt	nt
O=C(NCc1ccccc1)c1cc2nc(C3CC3)cc(C(F)(F)F)n2n1	4%	-7%	-23%	-6%	-21%	-14%
CCCCC[C@H](O)/C=C/C=C/C=C/[C@@H](O)C/C=C\CCCC(=O)O	nt	4%	-8%	2%	17%	nt
COc1ccc2c(c1)CCC1=C2NC(=S)NC1c1ccc(N(C)C)cc1 (configuration not stated)	?	2.8µM*	nt	?	-1%[10 µM]	12%[9.22 µM]
COc1ccc(CNC(=O)c2ccc(CS(=O)(=O)c3ccc(Br)cc3)o2)cc1	3%[46 µM]	nt	nt	nt	nt	nt
O=C(COc1ccccc1)NCc1cccs1	21%	0%	-26%	-3%	-3%	-3%
CCCc1cc(=O)[nH]c(SCC(=O)Nc2sc3c(c2C#N)CCC(C)C3)n1 (configuration not stated)	-22%[46 µM]	22µM*	nt	-1%	-20%	7%
CCOC(=O)c1c(S(=O)(=O)NCC(=O)Nc2cccc(CC)c2)c(C)n(C)c1C	9%[46 µM]	nt	nt	nt	nt	nt
O=C(c1nc2ccccc2s1)N1CCN(c2ccccn2)CC1	-9%	?	-7%	9%	-22%	-10%
O=C(Cn1cnc([N+](=O)[O-])n1)N/N=C/c1cc(Cl)ccc1O	?	8%	nt	22µM*	-88%	11µM*
Cc1ccc(NC(=O)CN(C)C2CCCCC2)cc1Br	nt	28µM*	nt	-2%	1%[10 µM]	3%[9.22 µM]
Cc1ccc2[nH]c(=O)c(CN(CCc3ccccc3)Cc3nnnn3CC3CCCO3)cc2c1 (configuration not stated)	-2%	22µM*	-18%	?	5%[10 µM]	-7%
O=C1CCN(c2ccc([N+](=O)[O-])cc2F)CC1	1%[46 µM]	8.9µM*	nt	-26%	3%[10 µM]	-4%
CCNS(=O)(=O)c1ccc(CCC(=O)O)cc1	-11%[46 µM]	22%	nt	-3%	nt	9%
